Screens: PubChem, National Center for Advancing Translational Sciences (NCATS)
Sampled rows, rich in hits. Any-hit rate of the full collection: about 10%.
GLS inh – blocks human kidney-isoform glutaminase activity; O94925; GLS enzymatic activity, qHTS titration; Potency, µM (highest dose often 45.5 µM), most hits filed as inhibitors; hit rate 0.21% among 410,000; AID 624170
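hKGA in 45 mM KH2PO4 pH 8.2, 0.02% Tween-20 with pin-transferred compounds; 1 mM L-glutamine (stock) plus glutamate oxidase/HRP/Amplex Red coupling added. Fluorescence read initially and after 30 min at RT.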
BAZ2B block – blocks human BAZ2B. Q9UIF8. AlphaScreen BAZ2B-H3K14Ac peptide displacement. Potency, µM (top dose mostly 114 µM), hits mostly inhibitors. hit rate 4.4% among 360,000; note: nearly all actives have a fitted effect of over 60% in size
Target sequence (Q9UIF8 whole entry, looked up): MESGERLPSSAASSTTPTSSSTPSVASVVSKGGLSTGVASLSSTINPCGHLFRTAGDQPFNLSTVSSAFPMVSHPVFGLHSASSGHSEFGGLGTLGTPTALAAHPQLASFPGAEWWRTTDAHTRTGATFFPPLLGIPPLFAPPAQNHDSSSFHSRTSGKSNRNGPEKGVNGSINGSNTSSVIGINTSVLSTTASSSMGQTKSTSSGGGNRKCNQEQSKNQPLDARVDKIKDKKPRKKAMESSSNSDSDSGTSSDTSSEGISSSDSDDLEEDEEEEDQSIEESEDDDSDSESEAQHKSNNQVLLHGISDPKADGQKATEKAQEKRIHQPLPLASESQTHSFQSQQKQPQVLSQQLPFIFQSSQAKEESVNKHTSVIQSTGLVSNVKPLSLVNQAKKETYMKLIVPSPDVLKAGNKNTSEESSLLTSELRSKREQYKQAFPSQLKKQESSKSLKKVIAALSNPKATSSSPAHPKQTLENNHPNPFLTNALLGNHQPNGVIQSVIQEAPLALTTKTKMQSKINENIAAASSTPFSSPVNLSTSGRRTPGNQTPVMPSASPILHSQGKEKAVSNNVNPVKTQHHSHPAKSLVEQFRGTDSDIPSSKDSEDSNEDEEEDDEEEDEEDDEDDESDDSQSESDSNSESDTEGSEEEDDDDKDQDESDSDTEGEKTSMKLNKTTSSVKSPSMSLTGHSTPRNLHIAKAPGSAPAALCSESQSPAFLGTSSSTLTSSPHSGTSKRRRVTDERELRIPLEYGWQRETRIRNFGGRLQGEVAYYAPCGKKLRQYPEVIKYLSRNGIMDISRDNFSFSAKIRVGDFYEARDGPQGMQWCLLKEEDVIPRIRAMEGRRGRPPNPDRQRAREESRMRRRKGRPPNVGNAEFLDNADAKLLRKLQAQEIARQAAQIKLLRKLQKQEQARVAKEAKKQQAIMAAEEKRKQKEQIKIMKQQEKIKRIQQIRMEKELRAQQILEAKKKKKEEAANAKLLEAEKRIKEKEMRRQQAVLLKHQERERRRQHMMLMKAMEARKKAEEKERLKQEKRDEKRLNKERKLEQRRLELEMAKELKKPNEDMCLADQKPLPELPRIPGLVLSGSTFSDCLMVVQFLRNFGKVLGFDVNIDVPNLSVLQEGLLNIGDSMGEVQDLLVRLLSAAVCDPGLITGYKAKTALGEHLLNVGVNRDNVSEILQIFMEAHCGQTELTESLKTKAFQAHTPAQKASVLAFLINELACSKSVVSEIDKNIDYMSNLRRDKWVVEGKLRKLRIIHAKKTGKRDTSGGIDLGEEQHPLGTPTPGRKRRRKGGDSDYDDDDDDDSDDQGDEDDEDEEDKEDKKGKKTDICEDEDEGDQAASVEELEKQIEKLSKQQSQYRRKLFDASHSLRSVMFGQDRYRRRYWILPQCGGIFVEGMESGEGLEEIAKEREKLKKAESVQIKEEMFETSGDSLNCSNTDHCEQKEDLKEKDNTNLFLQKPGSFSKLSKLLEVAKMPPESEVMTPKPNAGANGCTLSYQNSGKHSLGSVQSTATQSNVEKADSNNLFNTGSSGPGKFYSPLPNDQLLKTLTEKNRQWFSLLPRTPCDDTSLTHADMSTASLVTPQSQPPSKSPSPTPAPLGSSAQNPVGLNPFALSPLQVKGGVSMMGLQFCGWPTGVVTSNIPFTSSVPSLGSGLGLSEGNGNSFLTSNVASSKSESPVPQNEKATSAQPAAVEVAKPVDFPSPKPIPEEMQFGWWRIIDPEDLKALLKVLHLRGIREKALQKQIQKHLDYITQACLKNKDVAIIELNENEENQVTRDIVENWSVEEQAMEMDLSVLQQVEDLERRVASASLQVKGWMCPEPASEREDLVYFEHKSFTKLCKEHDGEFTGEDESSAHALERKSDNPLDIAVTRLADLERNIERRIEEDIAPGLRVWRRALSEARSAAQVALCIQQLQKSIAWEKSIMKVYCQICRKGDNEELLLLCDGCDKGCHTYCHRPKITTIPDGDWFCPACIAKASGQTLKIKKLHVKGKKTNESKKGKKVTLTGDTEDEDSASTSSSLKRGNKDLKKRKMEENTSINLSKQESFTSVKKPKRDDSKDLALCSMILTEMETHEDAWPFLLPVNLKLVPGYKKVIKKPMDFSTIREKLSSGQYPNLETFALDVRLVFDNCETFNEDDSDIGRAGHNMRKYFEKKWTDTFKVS
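AlphaScreen displacement of biotin-H3(5-23)K14Ac peptide (50 nM final) from BAZ2B (50 nM final) in PBS pH 7.4, 0.01% Tween-20; complex preformed 30 min RT, then compounds (top 110 uM) 30 min RT, beads 20 min dark.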
G9a block – inhibitors of human histone lysine methyltransferase G9a. hit rate 8.8% among 350,000. G9a H3K9 monomethylation, AlphaScreen, 2 h. Q96KQ7. Potency, µM (doses to about 102 µM), usual class: inhibitors; note: nearly all actives have a fitted effect of over 75% in size
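Using a bead-based AlphaScreen, monomethylated H3K9 product from 2 h room-temperature reactions (G9a 20 nM, peptide 500 nM, SAM 20 uM) was detected with 0.5 ug/mL rabbit anti-H3K9me1 antibody.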
HP1b chromo inh – blocks HP1-beta chromodomain binding to methylated histone tails; P83916; AlphaScreen HP1-beta / biotin-H3K9me3 peptide binding; Potency, µM (titrated, usually from 114 µM), actives largely listed as inhibitors; hit rate 0.56% among 390,000; note: nearly all actives have a fitted effect of over 70% in size
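Compound inhibition of the preformed complex between 50 nM HP1-beta and 50 nM biotinylated H3K9me3 peptide was read by AlphaScreen. Buffer was PBS pH 7.4 with 0.01% Tween-20. Incubations ran 30 min at room temperature, with 10 ug/mL donor/acceptor beads.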
JMJD2A Tudor – inhibitors of human JMJD2A Tudor domain; O75164; AlphaScreen JMJD2A-Tudor / H3K4me3 peptide binding; Potency, µM (highest dose often 114 µM), hits mostly inhibitors; hit rate 4.4% among 390,000; note: nearly all actives have a fitted effect of over 50% in size
L3MBTL1 inh – blocks human L3MBTL1. AlphaScreen L3MBTL1–H3K9me1 peptide binding. Q9Y468. hit rate 0.66% among 230,000. AID 485360. Potency, µM (top dose mostly 57.1 µM), hits mostly inhibitors; note: nearly all actives have a fitted effect of over 60% in size
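First, the protein-peptide complex forms for 30 min at room temperature (L3MBTL1 50 nM, biotinylated H3K9me1 peptide 75 nM). Next, compounds are pin-transferred and incubated 30 min. Finally, AlphaScreen beads are added and read after 30 min.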
Numbers stand for hits; – = inactive; ? = inconclusive; · = not tested or not shown; [ ] = remark or other dose. Calls come from the whole dose curve; as a rule, active = well fitted curve in the direction sought with a large enough effect; inconclusive = small, poorly fitted or top-dose-only effect, or another doubt; inactive = no such curve, though single readings can be large; an effect the other way counts as inactive or inconclusive.

SMILES	GLS inh	BAZ2B block	G9a block	HP1b chromo inh	JMJD2A Tudor	L3MBTL1 inh
COc1cc(OC)c(NS(=O)(=O)c2c(C(=O)N3CCC(C)CC3)c(C)n(C)c2C)cc1Cl	–	–	–	–	–	·
Cc1ccc(S(=O)(=O)N(CC(=O)Nc2cccnc2)c2cc(Cl)ccc2C)cc1	–	?	–	–	–	·
Cc1cccc(NC(=S)NNC(=O)COc2ccc(Cl)cc2Cl)c1	–	–	8.9µM	–	–	–
Cc1ccc(SC(CC(=O)c2ccc(C)cc2)C(=O)O)cc1 (stereo not given)	–	–	–	–	–	·
CCCN1Cc2cccc(C(=O)Nc3ccc(OC)cc3OC)c2C1=O	–	·	–	–	–	·
Cc1nc2sc(C(c3ccc(Cl)cc3)N3CCN(C(=O)c4ccco4)CC3)c(O)n2n1 (stereo not given)	–	–	–	–	–	–
Cc1ccc(NC(=O)CSc2nnc(N)s2)c(C)c1	–	–	–	–	–	·
CCOC(=O)N1CCN(S(=O)(=O)c2ccc(C(=O)Nc3sc4c(c3C(=O)OC)CCN(C)C4)cc2)CC1	–	–	56µM	–	–	·
Cc1ccc(-c2n[nH]c(=S)n2/N=C/c2ccc(C(=O)O)cc2)cc1	–	–	3.2µM	–	3.2µM	·
COc1ccc(Nc2ncc(C(=O)N3CCN(c4cccc(Cl)c4)CC3)c3ccccc23)cc1	–	–	–	–	–	·
C[n+]1nc(Nc2ccccc2)sc1-c1ccc(C(=O)O)cc1	·	–	–[12.7 µM]	·	·	·
CC1CCCCN1CCCNC(=O)c1ccc(N2CCCC2=O)cc1 (stereo not given)	–	–	–	–	–	–
COC(=O)c1ccc(CS(=O)(=O)c2ccc(F)cc2)o1	–	–	71µM	–	–	·
Cc1cccc(NC(=O)c2sc(-n3nc(C)c(CCC(C)C)c3C)nc2C)c1	–	–	?	–	–	·
CCOc1ccc(NCC(=O)Nc2ccc(Cl)cc2C)cc1	–	?	8.9µM	–	?	–
CCN(CC(=O)Nc1cc(Cl)ccc1C)C(=O)CCS(=O)(=O)c1ccc(C)cc1	–	–	50.1µM	–	–	–
O=C(CNc1ccc2ccccc2c1)N/N=C/c1ccccn1	–	–	4µM	–	–	–
CCOc1ccc2nc3cc(N=Nc4ccc(N)nc4N)ccc3c(N)c2c1	–	·	·	?	56µM	·
CC(=O)c1ccc(N2CC(C)(C)C2=O)cc1	–	–	–	–	–	?
O=C(Nc1ccccc1N1CCCCC1)C1CCN(S(=O)(=O)c2ccccc2C(F)(F)F)CC1	–	–	–	–	–	–
CN=C1N[C@H](c2ccccc2)N(c2ccccc2)S1	·	·	·	?	25µM	·
Cc1cccc(-c2nc(C)c(CCNC(=O)C(=O)Nc3cccc(Cl)c3C)s2)c1	–	–	–	–	–	·
COc1cccc(/C=C2/C(=O)NN(c3ccc(F)cc3)C2=O)c1	–	–	45µM	–	–	·
COc1ccc(-n2c(=O)c3ccc(C(=O)NCc4ccc(C)cc4)cc3n(Cc3ccc(Cl)cc3)c2=O)cc1	–	·	–	–	–	·
COC(=O)c1sc(S(=O)(=O)Nc2c(C)nn(C)c2C)c(C(=O)OC)c1C	–	–	56.2µM	–	–	?
SMILES	GLS inh	BAZ2B block	G9a block	HP1b chromo inh	JMJD2A Tudor	L3MBTL1 inh
N#CC1=C(N)SC(N)=C(C#N)C1c1ccc(C(F)(F)F)cc1	·	–	2.5µM	·	·	–
COc1ccc(O)c(C(=O)CC(=O)c2ccc(F)cc2)c1	–	?	79.4µM	?	?	·
O=C(Nc1nnc(C2CC2)o1)c1ccc(S(=O)(=O)N2CCCCC2)cc1	–	56µM	–	–	?	·
COc1ccc(N2C(=O)CS(=O)(=O)C23C(=O)N(Cc2ccc(F)cc2)c2ccc(C)cc23)cc1 (stereo not given)	–	–	–	–	–	·
FC(F)(F)c1ccc(/C=N/n2c(C3CCCCC3)n[nH]c2=S)cc1	–	–	50µM	–	?	·
COc1cc(OC)c2c(-c3ccccc3)cc(=O)oc2c1C(CCN1CCOCC1)c1ccc(N(C)C)cc1 (stereo not given)	–	·	14µM	18µM	14µM	?
CCOC(=O)CCc1c(C)nc2cc(-c3cc(OC)cc(OC)c3)[nH]n2c1=O	–	·	–	–	–	·
Cn1c(NNC(=O)C(c2ccccc2)c2ccccc2)cc(=O)n(C)c1=O	8.9µM	–	–	–	–	·
